Measured values taken from PubChem BioAssay.
Values without a mark were called inactive. Active and inactive are the calls of the source. Cut-off read from the data, not from the text of the source, unless noted: active = inhibition above about 28%; inactive = the rest.

What was measured:
[1] = StAR promoter reporter inhibitors, counter-screen for LRH-1 inverse agonist project, cell-based, luminescence, high throughput (AID 651611); details: StAR promoter luciferase reporter counterscreen, at 3.6 µM, hits give high values
[2] = target: Nuclear receptor subfamily 5 group A member 2 (Homo sapiens) (UniProt O00482); assay: LRH-1 (NR5A2) inverse agonists, retest, confirmation, cell-based, luminescence (AID 651613; in the data active = inhibition above about 42%;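 note: HEK293T cells co-transfected with LRH-1 and StAR promoter luciferase reporter; 0% = vehicle wells and 100% = parental cells lacking receptor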); details: cell-based LRH-1 luciferase reporter, inverse agonism; at 3.6 µM; hits give high values
Nuclear receptor subfamily 5 group A member 2 (Homo sapiens), sequence (O00482 whole entry, looked up): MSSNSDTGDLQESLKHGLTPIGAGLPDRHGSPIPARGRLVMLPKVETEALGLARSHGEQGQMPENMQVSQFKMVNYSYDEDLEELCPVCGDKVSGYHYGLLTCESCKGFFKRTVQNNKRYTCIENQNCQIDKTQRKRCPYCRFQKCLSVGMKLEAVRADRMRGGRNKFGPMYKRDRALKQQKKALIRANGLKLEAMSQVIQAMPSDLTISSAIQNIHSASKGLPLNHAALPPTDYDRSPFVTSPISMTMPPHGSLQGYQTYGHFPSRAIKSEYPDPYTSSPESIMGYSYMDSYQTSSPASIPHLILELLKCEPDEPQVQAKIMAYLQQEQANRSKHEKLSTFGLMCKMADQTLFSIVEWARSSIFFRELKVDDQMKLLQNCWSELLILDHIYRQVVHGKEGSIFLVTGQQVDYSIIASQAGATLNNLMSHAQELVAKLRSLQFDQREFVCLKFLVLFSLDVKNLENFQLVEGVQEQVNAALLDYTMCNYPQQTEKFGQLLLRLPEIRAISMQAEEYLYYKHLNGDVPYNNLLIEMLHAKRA

[3] = target: Steroidogenic factor 1 (Homo sapiens) (UniProt Q13285); assay: SF1 (NR5A1) inverse agonists, counter-screen for LRH-1 inverse agonist project, cell-based, luminescence, high throughput (AID 651614; in the data active = inhibition above about 44%;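 note: cells cotransfected with StAR promoter reporter and SF1 expression vector; 0% = vehicle on cells with receptor and 100% = vehicle on cells lacking receptor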); details: cell-based SF1 luciferase reporter, at 3.6 µM, hits give high values
Steroidogenic factor 1 (Homo sapiens), sequence (Q13285 whole entry, looked up, the tested form may be a part): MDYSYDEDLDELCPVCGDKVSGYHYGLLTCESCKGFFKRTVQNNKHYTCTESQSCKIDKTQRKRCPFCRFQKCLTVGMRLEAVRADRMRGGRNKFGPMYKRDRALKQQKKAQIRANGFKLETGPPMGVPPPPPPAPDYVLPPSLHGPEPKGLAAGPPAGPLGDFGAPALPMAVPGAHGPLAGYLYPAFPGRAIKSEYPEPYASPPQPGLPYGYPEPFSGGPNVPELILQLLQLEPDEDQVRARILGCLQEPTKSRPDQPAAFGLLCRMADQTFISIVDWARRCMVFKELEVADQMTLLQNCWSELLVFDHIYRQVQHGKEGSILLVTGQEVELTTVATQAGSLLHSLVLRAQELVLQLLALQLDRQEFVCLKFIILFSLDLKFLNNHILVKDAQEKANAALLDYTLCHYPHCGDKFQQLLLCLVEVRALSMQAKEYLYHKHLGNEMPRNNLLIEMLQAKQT

[4] = VP16 transactivation reporter inhibitors, counter-screen for LRH-1 inverse agonist project, cell-based, luminescence, high throughput (AID 651615; in the data active = inhibition above about 33%); details: Gal4-VP16 luciferase reporter cells, at 3.6 µM, hits give high values

Row | SMILES | inhibition [1] | inhibition [2] | inhibition [3] | inhibition [4]
1 | O=C(CSc1cc(Cl)ccc1Cl)Nc1ccc(N2CCOCC2)cc1 | 1.91% | 63.9% (active) | 65.3% (active) | 3.31%
2 | Cc1[nH]c2ccccc2c1/C=N/Nc1ccc([N+](=O)[O-])cc1 | -1.71% | 55.8% (active) | 56.5% (active) | -3.15%
3 | CC1(C)CC2CC(C)(CN2S(=O)(=O)c2ccc(C(=O)Nc3cccc(S(=O)(=O)N4CCOCC4)c3)cc2)C1 (stereo not drawn) | 13% | 59% (active) | 56.4% (active) | 56% (active)
4 | COC(=O)c1ccc(N2CCCCC2)c(NC(=O)c2ccco2)c1 | 9.72% | 55.3% (active) | 61.5% (active) | 4.64%
5 | COc1ccc(/C=N/NC(=O)c2cc(-c3ccc(C)cc3C)nc3ccccc23)cc1COC(C)=O | 1.71% | 52.8% (active) | 50.6% (active) | -17.4%
6 | Cc1ccc(-n2nc(C)c(NC(=O)CCl)c2C)cc1 | 35.8% (active) | 47% (active) | 57.2% (active) | -120%
7 | COc1ccc(NC(=O)Cn2nnc(C(=O)Nc3ccccc3C)c2N)cc1 | 5.36% | 41.4% (active) | 37.6% | 9.36%
8 | NC(=S)Nc1ccc(Oc2ccc(NC(N)=S)cc2)cc1 | 5.35% | 31.2% | 40% | -6.09%
9 | O=C(C[C@H]1CC[C@@H]2[C@H](COC[C@H](O)CN2Cc2cccc(C(F)(F)F)c2)O1)NCCc1ccccc1 | 2.1% | 8.97% | 15.7% | 1.55%
10 | Clc1ccc2c(c1)-c1ccccc1C1=NCCN12 | 51.8% (active) | 90.7% (active) | 70.4% (active) | 64.1% (active)
11 | O=C(c1cccc(Cl)c1)N1CCCC(c2ccc(Cl)cc2)=N1 | 2.78% | 49.8% (active) | 57.3% (active) | 3.04%
12 | CC(=O)Nc1ccc(NC(=O)CSc2ccc(-c3ccco3)nn2)cc1 | 16.1% | 49.4% (active) | 44.7% (active) | -18.3%
13 | Cc1ccc(C)c(-c2cc(C(=O)N/N=C/c3cccnc3)c3ccccc3n2)c1 | 9.19% | 51.1% (active) | 44.9% (active) | 5.29%
14 | CCn1c2ccccc2c2cc(/C=N/n3c(-c4cc(C)[nH]n4)n[nH]c3=S)ccc21 | 11.8% | 4.98% | 31.7% | 7.75%
15 | CC1(C(=O)NCc2ccco2)Cc2c(-c3ccccc3)ccnc2O1 (stereo not drawn) | 42% (active) | 36.3% | 59% (active) | 26.6%
16 | CCC(=O)Nc1ccc(NC(=O)CSc2nc3cc4c(cc3cc2C)CCC4)cc1 | 9.63% | 56.4% (active) | 50.7% (active) | 0.93%
17 | Cc1nnc(SCC(=O)Nc2sc3c(c2C(N)=O)CCCC3)[nH]c1=O | 10.4% | 46.6% (active) | 29.9% | -3.51%
18 | CCOc1ccc(NC(=O)CN2C(=O)NC(C)(c3ccc(OC(F)F)cc3)C2=O)cc1 (stereo not drawn) | 18.8% | 62.6% (active) | 59.2% (active) | -30.5%
19 | CC(=O)C(C(C)=O)c1c(Cl)c(O)c(O)c2c(C(=O)c3ccccc3)coc12 | 73.1% (active) | 100% (active) | 92.8% (active) | 90.2% (active)
20 | Cc1c(C)c2ccc(OCC(=O)N3CC[C@@]4(O)CCCC[C@H]4C3)cc2oc1=O | 14.5% | 39% | 25.6% | -3.1%
21 | COc1ccc(CCNC(=O)CSc2ccc(NC(C)=O)cc2)cc1OC | 9.56% | 53.8% (active) | 53.4% (active) | -3.78%
22 | Cc1ccc(-c2nn3c(C)nnc3s2)cc1NC(=O)c1ccco1 | 7.12% | 63.2% (active) | 60.7% (active) | -12.3%
23 | COc1cc(C(=O)NC2CCN(C)CC2)ccc1Nc1ncc2c(n1)N(CCc1ccccc1)CCC(=O)N2C | 63.2% (active) | 54.8% (active) | 47.4% (active) | -166%
24 | CCOc1ccc(NC(=O)CSc2nc(O)c(C)c(=O)n2-c2ccc(F)cc2)cc1 | 5.33% | 60.6% (active) | 50.6% (active) | -14.2%
25 | O=C(CSc1n[nH]c(-c2ccccc2)n1)Nc1ccc(F)cc1F | 5.84% | 58.4% (active) | 50.4% (active) | 3.19%
26 | CC1CCCC(C)N1C(=O)COC(=O)Cc1ccc(Cl)cc1 (stereo not drawn) | -5.45% | 51.2% (active) | 41.8% | 0.05%

Row | SMILES | inhibition [1] | inhibition [2] | inhibition [3] | inhibition [4]
27 | Cc1ccc(NC(=O)CCl)c(C)c1 | 35% (active) | 59.3% (active) | 63.2% (active) | -43.6%
28 | CC(C)N1CCc2c(sc(NC(=O)c3ccc([N+](=O)[O-])o3)c2C(N)=O)C1 | 37.6% (active) | 55.4% (active) | 56.4% (active) | -8.36%
29 | CCOc1cc(S(=O)(=O)NCc2ccncc2)ccc1Cl | 21.4% | 56.6% (active) | 57.9% (active) | 55.6% (active)
30 | CCCCCCCN(C(=O)CCl)c1ccccc1C | 21% | 49.9% (active) | 42.9% (active) | -8.25%
31 | COc1cc(C2c3cc4c(cc3OC(Nc3ccc(C(=O)O)cc3)C2C)OCO4)cc(OC)c1OC (stereo not drawn) | 44.5% (active) | 49.7% (active) | 60.9% (active) | 26.4%
32 | COc1cc(-c2cc(NC=O)c3ncc(-c4ccc(C(C)=O)cc4)n3c2)ccc1O | 56.8% (active) | 64.4% (active) | 60.6% (active) | -49.1%
33 | O=[N+]([O-])c1ccc(N2CCCC2)cc1NC1CC1 | 0.53% | 47.1% (active) | 47.3% (active) | -3.08%
34 | O=C(NCc1cccnc1)c1cccn2c(=O)c3sccc3nc12 | 17.9% | 34.3% | 31.3% | 1.7%
35 | O=C(O)c1c[nH]c2c([N+](=O)[O-])cccc2c1=O | 10.4% | 35.2% | 29.6% | 5.89%
36 | CCn1c(=S)sc2c(=O)n(CC(=O)Nc3ccc(OC)c(Cl)c3)c(C)nc21 | 6% | 33.4% | 24.9% | 4.75%
37 | Cc1cc(C)nc(SCC(=O)Nc2ccc(N3CCOCC3)c(Cl)c2)n1 | -5.17% | 67.5% (active) | 59.8% (active) | 35.7% (active)
38 | CCOc1ccc(S(=O)(=O)Nc2nc3ccccc3nc2N2CCN(C)CC2)cc1 | -10.8% | 27.2% | 24.1% | -4.2%
39 | O=C(Nc1cc(C(F)(F)F)ccc1-n1cncn1)c1ccc([N+](=O)[O-])o1 | 22.2% | 57.7% (active) | 49.1% (active) | -15.7%
40 | CC1CCCC(C)N1C(=O)COC(=O)CCC1CCCC1 (stereo not drawn) | 3.25% | 51.2% (active) | 52.9% (active) | 2.94%
41 | COc1ccc(CNC(=O)c2sc(=O)n(Cc3ccc(-c4ccccc4)cc3)c2C)cc1OC | 26% | 37.7% | 42.5% | 31.6% (active)
42 | O=C(Nc1ccc(S(=O)(=O)N2CCCC2)cc1)c1ccc([N+](=O)[O-])o1 | 26.2% | 58.8% (active) | 62.7% (active) | 15.1%
43 | N#CCCn1cc(/C=N/NC(N)=S)c(-c2ccc(-c3ccccc3)cc2)n1 | 28.7% (active) | 52% (active) | 48.6% (active) | -9.84%
44 | CC1(C)CC(=O)C=C(c2ccc3ncccc3c2)C1 | 13.7% | 52.2% (active) | 52.9% (active) | 14.3%
45 | Cc1nnc(SCC(=O)Nc2ccc(Br)cc2)n(N)c1=O | 6.5% | 44.3% (active) | 32.1% | -5.1%
46 | NNC(=O)C(Cc1ccc(O)cc1)N1Cc2ccccc2C1=O (stereo not drawn) | -1.94% | 20.6% | 29.4% | 1.55%
47 | CCOc1ccc(CCNC(=O)COC(=O)CCc2cc(OC)c(OC)c(OC)c2)cc1OCC | 2.32% | 50.1% (active) | 47.2% (active) | 2.92%
48 | COCCn1c(C)cc(/C=C(\C#N)C(=O)OCC(=O)Nc2ccc(S(N)(=O)=O)cc2)c1C | 11.2% | 52.6% (active) | 46.3% (active) | -8.79%
49 | Cc1cc(=O)oc2c(C)c(OCC(=O)NC3CC(C)(C)NC(C)(C)C3)ccc12 | -1.6% | 48% (active) | 55% (active) | -11.2%
50 | CCCc1cc(=O)oc2cc(C)cc(OCC(=O)Nc3ccccn3)c12 | 2.99% | 60.1% (active) | 61.8% (active) | 3.1%
51 | O=C(Nc1cccc(S(=O)(=O)N2CCCCC2)c1)c1ccc([N+](=O)[O-])o1 | 33.8% (active) | 67.3% (active) | 69.2% (active) | -4.21%
52 | O=C(Cc1ccccc1)N/N=C/c1ccc([N+](=O)[O-])s1 | 2.21% | 60% (active) | 62.1% (active) | -9.91%
